{
  "source": "the supplement of paper PMC6518042",
  "note": "Values without a mark were called inactive.",
  "data": [
    {"system": "Pectobacterium parmentieri SCC3193", "assay": "DuctApe activity index (growth/respiration on compound as sole nutrient source, blank-subtracted) (activity index (0-3)); higher = stronger utilization of the compound, active = 3 or more", "details": "nutrient role (plate category): carbon", "method": "(§1)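 Biolog Phenotype Microarray plates PM1, PM2A (carbon), PM3 (nitrogen) and PM4 (phosphorus/sulfur) inoculated with P. parmentieri SCC3193 in M9-C minimal salts medium with Biolog dye A, and read in the OmniLog for 46 h. Each well was tested in triplicate and the experiment was run twice. DuctApe computed a blank-subtracted activity index (AV, 0-3) from the mean curves; growth is positive at AV >= 3 and negative at AV <= 2.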", "values": [
      {"smiles": "CCCCCCCCCC(=O)O", "note": "[Capric acid]", "DuctApe activity index": 0},
      {"smiles": "OC[C@H]1O[C@H](OC[C@H]2O[C@H](O[C@]3(CO)O[C@H](CO)[C@@H](O)[C@@H]3O)[C@H](O)[C@@H](O)[C@@H]2O)[C@H](O)[C@@H](O)[C@H]1O", "note": "[D-Raffinose]", "DuctApe activity index": "3 (active)"},
      {"smiles": "N[C@@H](C(=O)O)[C@@H](O)[C@H](O)[C@H](O)CO", "note": "[D-Glucosaminic acid]", "DuctApe activity index": 0},
      {"smiles": "CC(=O)C(C)=O", "note": "[2,3-Butanedione]", "DuctApe activity index": 0},
      {"smiles": "O=C(O)[C@]1(O)C[C@@H](O)[C@@H](O)[C@H](O)C1", "note": "[Quinic acid]", "DuctApe activity index": 0},
      {"smiles": "OC[C@H]1OC(O)[C@H](O)[C@@H](O)[C@H]1O", "note": "(stereo partly drawn) [D-Galactose]", "DuctApe activity index": "3 (active)"},
      {"smiles": "NC(=O)C[C@H](N)C(=O)O", "note": "[L-Asparagine]", "DuctApe activity index": "3 (active)"},
      {"smiles": "O=C[C@H](O)[C@H](O)[C@@H](O)CO", "note": "[L-Lyxose]", "DuctApe activity index": 0},
      {"smiles": "Nc1ncnc2c1ncn2[C@@H]1O[C@H](CO)[C@@H](O)[C@H]1O", "note": "[Adenosine]", "DuctApe activity index": 1},
      {"smiles": "OC[C@@]12OC[C@@H](O1)[C@@H](O)[C@@H](O)[C@@H]2O", "note": "[Sedoheptulosan]", "DuctApe activity index": 0},
      {"smiles": "OC[C@H]1O[C@H](OC[C@H]2O[C@H](OC[C@H]3O[C@H](O[C@]4(CO)O[C@H](CO)[C@@H](O)[C@@H]4O)[C@H](O)[C@@H](O)[C@@H]3O)[C@H](O)[C@@H](O)[C@H]2O)[C@H](O)[C@@H](O)[C@H]1O", "note": "[Stachyose]", "DuctApe activity index": "3 (active)"},
      {"smiles": "CC(O)C(C)O", "note": "(stereo not given) [2,3-Butanediol]", "DuctApe activity index": 0},
      {"smiles": "N[C@@H](CCC(=O)O)C(=O)O", "note": "[L-Glutamic acid]", "DuctApe activity index": 2},
      {"smiles": "O=CO", "note": "[Formic acid]", "DuctApe activity index": 2},
      {"smiles": "O=C(O)CC(O)(CC(=O)O)C(=O)O", "note": "[Citric acid]", "DuctApe activity index": 2},
      {"smiles": "O=C(O)c1ccc(O)cc1", "note": "[4-Hydroxybenzoic acid]", "DuctApe activity index": 0},
      {"smiles": "O=C(O)c1ccccc1O", "note": "[2-Hydroxybenzoic acid]", "DuctApe activity index": 0},
      {"smiles": "C[C@@H](O)[C@H](O)[C@H](O)[C@@H](O)C=O", "note": "[D-Fucose]", "DuctApe activity index": 0},
      {"smiles": "CSCC[C@H](N)C(=O)O", "note": "[L-Methionine]", "DuctApe activity index": 0},
      {"smiles": "OC1OC[C@@H](O)[C@H](O)[C@H]1O", "note": "(stereo partly drawn) [D-Xylose]", "DuctApe activity index": "3 (active)"},
      {"smiles": "OC[C@H]1O[C@@](CO)(O[C@H]2O[C@H](CO)[C@@H](O)[C@H](O)[C@H]2O)[C@@H](O)[C@@H]1O", "note": "[Sucrose]", "DuctApe activity index": "3 (active)"}
    ]},
    {"system": "Pectobacterium parmentieri SCC3193", "assay": "DuctApe activity index (growth/respiration on compound as sole nutrient source, blank-subtracted) (activity index (0-3)); higher = stronger utilization of the compound, active = 3 or more", "details": "nutrient role (plate category): nitrogen", "method": "as §1", "values": [
      {"smiles": "CSCC[C@H](NC(=O)CN)C(=O)O", "DuctApe activity index": 0},
      {"smiles": "NC(=O)C[C@H](N)C(=O)O", "note": "[L-Asparagine]", "DuctApe activity index": 2},
      {"smiles": "N[C@@H](Cc1ccc(O)cc1)C(=O)O", "note": "[L-Tyrosine]", "DuctApe activity index": 0},
      {"smiles": "N[C@@H](CS)C(=O)O", "note": "[L-Cysteine]", "DuctApe activity index": 0},
      {"smiles": "Nc1ncnc2c1ncn2[C@@H]1O[C@H](CO)[C@@H](O)[C@H]1O", "note": "[Adenosine]", "DuctApe activity index": 2},
      {"smiles": "N[C@@H](CCC(=O)O)C(=O)O", "note": "[L-Glutamic acid]", "DuctApe activity index": 1},
      {"smiles": "CSCC[C@H](N)C(=O)O", "note": "[L-Methionine]", "DuctApe activity index": 0}
    ]},
    {"system": "Pectobacterium parmentieri SCC3193", "assay": "DuctApe activity index (growth/respiration on compound as sole nutrient source, blank-subtracted) (activity index (0-3)); higher = stronger utilization of the compound, active = 3 or more", "details": "nutrient role (plate category): phosphate & sulphur", "method": "as §1", "values": [
      {"smiles": "CSCC[C@H](NC(=O)CN)C(=O)O", "DuctApe activity index": 1},
      {"smiles": "O=P1(O)OP(=O)(O)OP(=O)(O)O1", "note": "[Trimetaphosphate]", "DuctApe activity index": 2},
      {"smiles": "CS(=O)(=O)O", "note": "[Methane Sulfonic acid]", "DuctApe activity index": 0},
      {"smiles": "N[C@@H](CS)C(=O)O", "note": "[L-Cysteine]", "DuctApe activity index": 0},
      {"smiles": "N[C@@H](COP(=O)(O)O)C(=O)O", "note": "[O-Phospho-L-Serine]", "DuctApe activity index": 2},
      {"smiles": "O=S1(=O)CCCC1", "note": "[Tetramethylene Sulfone]", "DuctApe activity index": 0},
      {"smiles": "O=S(=O)(O)O", "note": "[Sulfate]", "DuctApe activity index": 1},
      {"smiles": "Nc1ncnc2c1ncn2[C@@H]1O[C@@H]2COP(=O)(O)O[C@H]2[C@H]1O", "note": "[Adenosine 3`,5`-Cyclic Monophosphate]", "DuctApe activity index": 0},
      {"smiles": "O=P(O)(O)CP(=O)(O)O", "note": "[Methylene Diphosphonic acid]", "DuctApe activity index": 0},
      {"smiles": "N[C@@H](CSCSC[C@H](N)C(=O)O)C(=O)O", "note": "[L-Djenkolic acid]", "DuctApe activity index": 1},
      {"smiles": "CSCC[C@H](N)C(=O)O", "note": "[L-Methionine]", "DuctApe activity index": 1},
      {"smiles": "CSCCC(NC(C)=O)C(=O)O", "note": "(racemic) [N-Acetyl-D,L-Methionine]", "DuctApe activity index": 2}
    ]}
  ]
}
